SENP6 inh: SENP6 protease inhibitors, primary screen, biochemical, luminescence, uHTS; hit rate 1.8% among 330,000; Recombinant SENP6 catalytic domain, aminoluciferin luminescence; Sentrin-specific protease 6 (Homo sapiens), Q9GZR1; inhibition, % at 10 µM; AID 2599, 2010;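 active = inhibition above about 50% at the single tested dose, limit read from the data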
SENP8 block-1: SENP8 protease inhibitors, primary screen, biochemical, luminescence | Sentrin-specific protease 8 (Homo sapiens), Q96LD8 | purified SENP8, Z-RLRGG-aminoluciferin cleavage | inhibition, % at 10 µM | hit rate 1.2% among 330,000; in the data active = inhibition above about 50%
Target sequence (Q96LD8 whole entry, looked up): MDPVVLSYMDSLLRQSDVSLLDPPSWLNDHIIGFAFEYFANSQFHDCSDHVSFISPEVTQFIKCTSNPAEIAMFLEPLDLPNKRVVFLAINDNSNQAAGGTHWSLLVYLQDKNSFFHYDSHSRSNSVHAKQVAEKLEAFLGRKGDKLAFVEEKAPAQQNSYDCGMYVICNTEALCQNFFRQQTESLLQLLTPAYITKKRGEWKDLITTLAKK
SENP8 block-2: human SENP8 protease inhibitors, primary screen, biochemical, fluorescence, Nedd8 protein substrate, uHTS | Sentrin-specific protease 8 (Homo sapiens), Q96LD8 | recombinant SENP8 | inhibition, % at 20 µM | hit rate 0.64% among 360,000; in the data active = inhibition mostly above about 40%, no sharp cut-off; inactive = mostly below about 27%
HSP90 refold inh: HSP90 inhibitors, primary screen, cell lysate, luminescence; Heat shock protein HSP 90 (rabbit reticulocyte lysate; luciferase refolding); Rabbit reticulocyte lysate, luciferase refolding luminescence, 3 h; inhibition, % at 5.6 µM; hit rate 0.91% among 290,000;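 active = inhibition above the screen-wide mean plus 3 SD, computed separately per campaign, cut at about 16% in these data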;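 also: inhibitors lower the luminescence because luciferase stays unfolded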
SENP7 inh: SENP7 protease inhibitors, primary screen, biochemical, luminescence, uHTS | inhibition, % at 5 µM | Sentrin-specific protease 7 (Homo sapiens), Q9BQF6 | AID 434973, 2010 | hit rate 1.5% among 330,000 | recombinant SENP7, Z-RLRGG-aminoluciferin luminescence, 40 min;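 active = inhibition above about 50% at the single test dose, limit read from the data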
SENP8 confirm: SENP8 protease inhibitors, retest, confirmation, biochemical, luminescence, single concentration; shares compounds with SENP7 inh; inhibition, % at 12.5 µM; hit rate 40% among 6,200; Recombinant SENP8, Z-RLRGG-aminoluciferin luminescence, 60 min;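 active = mean inhibition across replicates above about 50%, limit read from the data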
SENP6 conf: SENP6 protease inhibitors, confirmation, biochemical, luminescence, single concentration. shares compounds with SENP7 inh. recombinant SENP6, Z-RLRGG-aminoluciferin luminescence. inhibition, % at 12.5 µM. hit rate 58% among 6,200. AID 488915, 2010
SENP7 conf: SENP7 protease inhibitors, retest, confirmation, biochemical, luminescence, single concentration; shares compounds with SENP7 inh; recombinant SENP7, Z-RLRGG-aminoluciferin luminescence, 40 min; inhibition, % at 12.5 µM; hit rate 69% among 6,200
Casp3 SENP sel: caspase-3 protease inhibitors, confirmation, selectivity assay for SENP inhibitor project, biochemical, single concentration; inhibition, % at 12.5 µM; hit rate 60% among 6,200; purified caspase-3, Z-DEVD-aminoluciferin luminescence, 60 min; shares compounds with SENP7 inh;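 active = mean inhibition above about 50%, limit read from the data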
Target sequence (P42574 28-227 limits assumed): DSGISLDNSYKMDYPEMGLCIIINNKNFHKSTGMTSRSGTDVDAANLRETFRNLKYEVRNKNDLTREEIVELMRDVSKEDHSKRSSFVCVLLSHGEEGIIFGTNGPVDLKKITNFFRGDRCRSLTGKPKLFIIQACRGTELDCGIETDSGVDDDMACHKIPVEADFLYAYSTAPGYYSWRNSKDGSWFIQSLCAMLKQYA
SENP luc ctr: luminescence interference (SENP counter-screen); shares compounds with SENP7 inh; inhibition, % at 12.5 µM; Pre-incubated SENP8/Z-RLRGG-aminoluciferin, luciferase luminescence interference; hit rate 39% among 6,200;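 active = mean inhibition above about 50% when retested at one dose, limit read from the data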
Of the large screens only hits and unclear results are named; the others gave an inactive call (follow-up assays come after a bar, where shown). The list is not random: actives were taken first. Their share in the collection is about 2.7%.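 The calls were made as follows, unless noted: active = mean inhibition above about 50% in the one-dose retest (limit read from the data); inactive = the rest.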

CC(/C=N/N1CCN(c2ccccc2)CC1)=C\c1ccccc1	SENP7 inh 75 | SENP8 confirm inactive | SENP6 conf inactive | SENP7 conf inactive | Casp3 SENP sel inactive | SENP luc ctr inactive
O=C(/C=C/Nc1ccccc1)c1ccc(Cl)cc1Cl	SENP8 block-1 82.6, SENP7 inh 86.5 | SENP8 confirm 88.8 | SENP6 conf 91.8 | SENP7 conf 98.4 | Casp3 SENP sel 82.3 | SENP luc ctr 64.0
O=c1cc(/C=C/c2ccccc2)oc2ccccc12	SENP6 inh 62.3, SENP8 block-1 55.3 | SENP8 confirm inactive | SENP6 conf 77.8 | SENP7 conf 93.2 | Casp3 SENP sel 64.3 | SENP luc ctr 72.9
CCOC(=O)CN1C(=O)S/C(=C/c2ccc(C)o2)C1=O	none
CC(=O)Nc1ccc(NC2=C(Cl)C(=O)c3ccccc3C2=O)cc1	none (no result: SENP8 block-2)
Fc1ccc(-c2csc(Nc3ccccn3)n2)cc1	SENP6 inh 87, SENP8 block-1 83, SENP7 inh 90 | SENP8 confirm 91 | SENP6 conf 92 | SENP7 conf 100 | Casp3 SENP sel 70 | SENP luc ctr 58
CC(C)OC(=O)CSc1nnc(CNc2ccc(Cl)cc2)n1C	none
COc1ccc2c(=O)c(-c3ccccc3)coc2c1	SENP6 inh 79, SENP8 block-1 75, SENP7 inh 80 | SENP8 confirm inactive | SENP6 conf 73 | SENP7 conf 93 | Casp3 SENP sel 84 | SENP luc ctr inactive
CC1Cc2ccccc2N1C(=O)CCS(=O)(=O)c1cccs1 (configuration not stated)	none
CCCCc1nc(Cl)c(C#N)c2c1CCCC2	none
CC(C)(C)C(=O)OCc1nc(-c2ccc(F)cc2)cs1	SENP6 inh 52 | SENP8 confirm inactive | SENP6 conf inactive | SENP7 conf 71 | Casp3 SENP sel inactive | SENP luc ctr inactive
COc1ccc(CNC(=O)Nc2ccc(C)cc2)cc1	none
Cc1cc(C)nc(NC(=O)/C=C/c2cccs2)c1	SENP7 inh 53.9 | SENP8 confirm inactive | SENP6 conf inactive | SENP7 conf 71.5 | Casp3 SENP sel 55.3 | SENP luc ctr 55.1
COc1cc(OC)c2c(=O)cc(-c3ccccc3)oc2c1	SENP6 inh 59, SENP7 inh 57 | SENP8 confirm 64 | SENP6 conf 61 | SENP7 conf 82 | Casp3 SENP sel 77 | SENP luc ctr 68
O=C(COC(=O)c1cccnc1Cl)c1ccc(OC(F)F)cc1	SENP8 block-1 71, SENP7 inh 86 | SENP8 confirm inactive | SENP6 conf 77 | SENP7 conf 97 | Casp3 SENP sel 89 | SENP luc ctr 78
CSC1=C(C#N)C(c2ccccc2)C(C(C)=O)=C(C)N1 (configuration not stated)	none
O=C(c1ccco1)N1CCN(C(=O)c2[nH]ncc2[N+](=O)[O-])CC1	none
O=C(CSc1nnc2ccccn12)Nc1ccc2c(c1)OCO2	none
CCc1nc2ccc(C(=O)NCCc3ccco3)cc2nc1CC	none
C(=N\Nc1ccccn1)/c1ccc(N2CCOCC2)cc1	none
CCOC(=O)c1cccc(NC(=O)CSc2nnc(-c3ccncc3)n2CCCOC)c1	SENP7 inh 99 | SENP8 confirm inactive | SENP6 conf inactive | SENP7 conf inactive | Casp3 SENP sel inactive | SENP luc ctr inactive
CCn1c(NCc2ccc(N(C)C)cc2)nc2ccccc21	none
O=C(CCCN1C(=O)S/C(=C/C=C/c2ccccc2)C1=O)Nc1ccc(C(=O)O)cc1	none
O=C(CSc1ccc(-c2nc3ccccc3[nH]2)cn1)Nc1ccc(S(=O)(=O)NC2CC2)cc1	SENP6 inh 84.6, SENP8 block-1 71.3, SENP7 inh 72.2 | SENP8 confirm 82.1 | SENP6 conf inactive | SENP7 conf 97.8 | Casp3 SENP sel 56.4 | SENP luc ctr 86.2
Cc1ccc(CN(C)C(=O)c2cc(COc3cccc(C(F)(F)F)c3)on2)o1	none
Oc1ccccc1/C=N/N1CCN(c2ccccn2)CC1	none
O=C(/C=C/c1ccco1)Nc1ccccc1C(=O)O	SENP6 inh 93, SENP8 block-1 88, SENP7 inh 83 | SENP8 confirm 93 | SENP6 conf 94 | SENP7 conf 101 | Casp3 SENP sel 97 | SENP luc ctr 93
Cn1c(NNC(=O)c2ccccc2F)cc(=O)n(C)c1=O	none
COc1cc(C(=O)Nc2ccccc2C(=O)Nc2ccccn2)cc(OC)c1OC	none
CCN(CC)CCNC(CC(=O)Nc1ccc(Cl)cc1Cl)C(=O)O (configuration not stated)	none
COc1ccc(N2CC(C(=O)Nc3c4c(nn3-c3ccccc3)CS(=O)(=O)C4)CC2=O)cc1 (configuration not stated)	none
COc1ccc2cc(-c3ccccc3)c(=O)oc2c1	SENP6 inh 92, SENP8 block-1 75, SENP7 inh 88 | SENP8 confirm inactive | SENP6 conf 90 | SENP7 conf 99 | Casp3 SENP sel 86 | SENP luc ctr inactive
CC(=O)OC(C(=O)NCCN1CCOCC1)c1c(F)cccc1F (configuration not stated)	none
CCCCN(C(=O)CSc1nc(CCC)cc(=O)[nH]1)c1c(N)n(Cc2ccccc2)c(=O)[nH]c1=O	none (no result: HSP90 refold inh)
CCOc1cc2c(C#N)c(N3CCNCC3)nc(N)c2c(N)n1	SENP6 inh 88 | SENP8 confirm inactive | SENP6 conf inactive | SENP7 conf inactive | Casp3 SENP sel inactive | SENP luc ctr inactive
COc1ccc(/C=C/C(=O)Nc2ccccc2C(=O)O)cc1	SENP6 inh 95, SENP8 block-1 93, HSP90 refold inh 46, SENP7 inh 96 | SENP8 confirm 97 | SENP6 conf 97 | SENP7 conf 100 | Casp3 SENP sel 96 | SENP luc ctr 96
O=C(/C=C/c1ccco1)NC(=S)Nc1cccc(-c2nc3ccccc3s2)c1	SENP6 inh 63.3 | SENP8 confirm inactive | SENP6 conf inactive | SENP7 conf inactive | Casp3 SENP sel inactive | SENP luc ctr inactive
O=C(/C=C\c1ccco1)Nc1cc([N+](=O)[O-])ccc1F	none

Compound activity (PubChem)
